Results reported in PubChem BioAssay (NCI).
The panel holds about 83,000 compounds, 20% with a hit somewhere; the sample as a whole holds those more often.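 The endpoint reported here, percent growth, reads 100 for growth as untreated, 0 for no net growth and -100 for all cells dead.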 Values without a mark were called inactive. Calls of active or inactive are those of the source. How the source made its calls: active means growth percent below 10; inactive means the rest.

Experiments:
Experiment in all cases: NCI-60 one-dose screen, 48 h (100 = growth as untreated, 0 = no growth, -100 = all killed)
Settings in all cases: 10 µM unless noted
[1] = tested on: DU-145 prostate
[2] = tested on: K-562 leukemia
[3] = tested on: MALME-3M melanoma
[4] = tested on: MDA-MB-231 breast
[5] = tested on: RXF 393 renal
[6] = tested on: SF-268 CNS
[7] = tested on: SF-295 CNS
[8] = tested on: SF-539 CNS
[9] = tested on: UACC-257 melanoma
[10] = tested on: M14 melanoma
[11] = tested on: HCT-15 colon
[12] = tested on: HT29 colon
[13] = tested on: SNB-75 CNS
[14] = tested on: SNB-19 CNS
[15] = tested on: U251 CNS
[16] = tested on: PC-3 prostate
[17] = tested on: SK-MEL-5 melanoma
[18] = tested on: UACC-62 melanoma
[19] = tested on: LOX IMVI melanoma
[20] = tested on: SK-MEL-28 melanoma

Structure (SMILES) | growth [1] | growth [2] | growth [3] | growth [4] | growth [5] | growth [6] | growth [7] | growth [8] | growth [9] | growth [10] | growth [11] | growth [12] | growth [13] | growth [14] | growth [15] | growth [16] | growth [17] | growth [18] | growth [19] | growth [20]
c1ccc(Cn2cc3c(c2)-c2nc(Nc4ccccc4)ncc2CC3)cc1 | 83.2% [100 µM] | 108% [100 µM] | 83.5% [100 µM] | 65.2% [100 µM] | 48.6% [100 µM] | 76.9% [100 µM] | 57.6% [100 µM] | 64.3% [100 µM] | 98.2% [100 µM] | 92.9% [100 µM] | 116% [100 µM] | 117% [100 µM] | 63.7% [100 µM] | 84.1% [100 µM] | 69.1% [100 µM] | 72.8% [100 µM] | 79.4% [100 µM] | 82.7% [100 µM] | 85.6% [100 µM] | 92.5% [100 µM]
Cn1ccnc1C(=O)/C=C/c1ccc(C(=O)Nc2ccccc2F)cc1 | 20.7% | 12.6% | 54.7% | -2.25% (active) | 16.4% | 24.7% | 6.25% (active) | -8.53% (active) | 66.7% | 8.56% (active) | 14.2% | 10.9% | 56.2% | 21.1% | 10.5% | 25.1% | 83.7% | 37.3% | -41.1% (active) | 59.2%
Cc1ccc(-c2nc(C#N)c(S(=O)(=O)n3nc(C)cc3N)o2)cc1 | 108% | -17.2% (active) | -63.3% (active) | 88.3% | 76.8% | 93.5% | 109% | 96.7% | 95.1% | 48.8% | 49.2% | 50.1% | 97.6% | 97.5% | 95.4% | 85% | 90% | 96.1% | 56.4% | 93.8%
C#C[C@]1(O)CC[C@H]2[C@@H]3CC=C4c5sc(-c6ccccc6)nc5CC[C@]4(C)[C@H]3CC[C@@]21C | 96.1% | 17.6% | 97.5% | 89% | 32.3% | 83.4% | 41.4% | 31.6% | 84.6% | 78.9% | 52.3% | 74.2% | 63.6% | 88% | 69.8% | 65.7% | 97.4% | 91.6% | 74.9% | 61.2%
O=C(Nc1ccc2c(c1)-c1ccccc1C2)C1CC(=O)N(c2ccc3c(c2)OCO3)C1 (stereo not given) | 52.1% [50 µM] | 57.5% [50 µM] | 58.1% [50 µM] | 59.9% [50 µM] | 56.6% [50 µM] | 69.2% [50 µM] | 47% [50 µM] | -60.7% [50 µM] (active) | 69.5% [50 µM] | 62.7% [50 µM] | 89.3% [50 µM] | 64.6% [50 µM] | -2.42% [50 µM] (active) | 46.4% [50 µM] | 19% [50 µM] | 33.1% [50 µM] | 56% [50 µM] | 44.3% [50 µM] | 63.1% [50 µM] | 33.4% [50 µM]
CCOC(=O)c1ccc2c(c1)c1c(C)c3cnccc3c(C)c1n2C | -17% (active) | 0.0057% (active) | -91.3% (active) | -55.9% (active) | -83% (active) | -15.9% (active) | -24.3% (active) | -95.8% (active) | -42.2% (active) | -88.3% (active) | -64.9% (active) | -44.6% (active) | -45% (active) | -15% (active) | -45.1% (active) | -21.7% (active) | -99% (active) | -77.3% (active) | -62.2% (active) | -97.7% (active)
Cc1oc2ccc(O)c(CN3CCCCCC3)c2c1C(=O)Nc1ccc(C(F)(F)F)cc1 | 64.8% | 29.6% | 49.9% | 49% | 50.4% | 75.4% | 48.8% | 61.2% | 82% | 58.1% | 45.1% | 80.5% | 50.6% | 69.9% | 55.1% | 45.7% | 70% | 67.3% | 39.2% | 76.9%
C#Cc1cccc(Nc2ncnc3ccc(-c4cnc(Cl)c(NS(C)(=O)=O)c4)cc23)c1 | 2.5% (active) | 11.2% | -35.5% (active) | -6.68% (active) | -54.9% (active) | -30.1% (active) | -31.9% (active) | -38.4% (active) | -9.67% (active) | -26.7% (active) | -32.2% (active) | -21.1% (active) | -21.8% (active) | -24.3% (active) | -61.6% (active) | -7.01% (active) | -95.6% (active) | -67.9% (active) | -53.4% (active) | -12.1% (active)
Cc1cc(C)n(C(=O)CSc2nc3sc4c(c3c(=O)n2-c2ccccc2)CCCCC4)n1 | 106% | 97.1% | 107% | 108% | 99.9% | 104% | 101% | 105% | 96.7% | 113% | 103% | 105% | 89.6% | 95.4% | 97.4% | 99% | 93% | 95.6% | 98.9% | 110%
Cn1ncc(CC(=O)O)c1-n1nnc2cc(Cl)ccc2c1=O | 109% | 98.4% | 93.9% | 94.5% | 114% | 103% | 91.7% | 96.7% | 100% | 100% | 107% | 103% | 81.1% | 96% | 103% | 103% | 110% | 94.8% | 103% | 144%
CCOC(=O)c1c(C)c2c(n1Cc1ccccc1)CSc1cc(C#N)c(=O)[nH]c1-2 | 83.9% [100 µM] | 75.5% [100 µM] | 55% [100 µM] | 54.8% [100 µM] | 26.6% [100 µM] | 67.5% [100 µM] | 43.6% [100 µM] | 52.6% [100 µM] | 121% [100 µM] | 90.4% [100 µM] | 66.3% [100 µM] | 71% [100 µM] | 25.4% [100 µM] | 89.3% [100 µM] | 49.8% [100 µM] | 70% [100 µM] | 100% [100 µM] | 70.9% [100 µM] | 72.9% [100 µM] | 105% [100 µM]
COC12C=C/C(=C(/C(=O)OCc3ccccn3)C(=O)CCCCCCCCC3(OC)C=C/C(=C(/C(=O)OCc4ccccn4)C(=O)CCCCCCCC1)O3)O2 | -24.5% (active) | -0.106% (active) | -60.1% (active) | 7.85% (active) | -82.5% (active) | -8.87% (active) | -25.7% (active) | -28.3% (active) | 11% | -23.3% (active) | -37.5% (active) | 3.23% (active) | 1.28% (active) | 12.5% | -25.6% (active) | -37.4% (active) | -83.3% (active) | -52.5% (active) | -69.6% (active) | -11.1% (active)
N/C(=N\c1nc2ccccc2s1)NC(=O)Nc1ccccc1 | 58.1% | 10.8% | 58.1% | 31.6% | 62.1% | 57.5% | 39% | 26.9% | 59% | 7.51% (active) | 23.4% | 14.3% | 31.4% | 32.1% | 21% | 57.1% | 32.5% | 21% | 34.7% | 72.3%
CN1CCN(Cc2ccc(NC(=O)c3cncc(C#Cc4c(N)ncc5cc(F)ccc45)c3)cc2C(F)(F)F)CC1 | -88% (active) | -50% (active) | -75.3% (active) | -90.4% (active) | -59.9% (active) | 38.6% | 59.5% | 9.53% (active) | 41.5% | -75.8% (active) | -91.7% (active) | -74.8% (active) | 45.1% | -94.9% (active) | -97.5% (active) | 37.9% | -52.7% (active) | 29.4% | -81.4% (active) | -41.9% (active)
